# Laboratory results from PubChem BioAssay.
# Calls of active or inactive are those of the source.
# Experiments:
# [1] = optical density shifts of acrAB sulA E. coli – strain DRC41, OD650, 48 h, E. coli filamentation inducer project, primary screen (AID 1152); settings: higher = more signal, called active from +8 up or from −8 down;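 further: E. coli MC1000 strain DRC41 lacking acrAB efflux pump and sulA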
# [2] = probe aLefty1 binding on compound microarray – biochemical, small-molecule microarray, 635/667 nm fluorescence, primary screen (AID 1153); settings: higher = more signal;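 further: score merges spot fluorescence with signal-to-noise ratio from the scanned slide images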
# [3] = plasmodial surface anion channel blockers, osmotic lysis – cell-based, P. falciparum Indochina, OD700, 1 h, primary screen (AID 1154); settings: P. falciparum Indochina infected RBC osmotic lysis, higher = more signal, called active from +8 up or from −8 down
# [4] = plasmodial surface anion channel blockers, osmotic lysis – cell-based, P. falciparum Indochina, OD700, 2 h, primary screen (AID 1155);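 further: lysis reports solute entry through the parasite surface anion channel PSAC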; settings: P. falciparum Indochina infected erythrocytes, higher = more signal, called active from +8 up or from −8 down
# [5] = changes in parasitized red cell lysis, either direction – P. falciparum Indochina, OD700, 3 h, PSAC antagonist project, primary screen (AID 1156); settings: P. falciparum-infected erythrocytes, osmotic lysis, higher = more signal, called active from +8 up or from −8 down
# [6] = plasmodial surface anion channel blockers, osmotic lysis – cell-based, P. falciparum Indochina, OD700, 18 h, primary screen (AID 1157); settings: P. falciparum Indochina infected erythrocytes, osmotic lysis OD700, 18 h; higher = more signal, called active from +8 up or from −8 down
# [7] = S6 kinase pathway phospho-S6 level changes – cell-based, A549, cytoblot, luminescence, serum-stimulated, primary screen (AID 1158); settings: 5 h, higher = more signal;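 further: serum-stimulated A549 lung adenocarcinoma cells; signal is phosphorylated S6 detected by cytoblot immunostaining with HRP secondary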
# [8] = target: NADPH oxidase 2 (Homo sapiens) (UniProt P04839); assay: compounds shifting NOX2 Amplex Red fluorescence – cell-based, HEK293-NOX2, PMA-stimulated, NOX inhibitor project, primary screen (AID 1159); settings: 45 min, higher = more signal, called active from +8 up or from −8 down; further: test concentration not given here
# [9] = target: NADPH oxidase 4 (Homo sapiens) (UniProt Q9NPH5); assay: compounds shifting NOX4 Amplex Red fluorescence – cell-based, HEK293-NOX4, tetracycline-induced, NOX inhibitor project, primary screen (AID 1160); settings: HEK293-NOX4, Amplex Red H2O2 fluorescence, 45 min; higher = more signal, called active from +8 up or from −8 down
# [10] = target: NADPH oxidase 5 (Homo sapiens) (UniProt Q96PH1); assay: compounds shifting NOX5 Amplex Red fluorescence – cell-based, HEK293-NOX5, NOX inhibitor project, primary screen (AID 1161); settings: HEK293-NOX5, ionomycin, 45 min, higher = more signal
# [11] = compound effects on lung adenocarcinoma cell viability – A549, calcein-AM fluorescence, 48 h, basal, profiling panel (AID 1162); settings: higher = more signal; further: test concentration not given here
# [12] = compound effects on differentiated 3T3-L1 adipocyte viability – cell-based, 3T3-L1 adipocytes, calcein-AM fluorescence, 48 h, basal, profiling panel (AID 1163); settings: 3T3-L1 adipocytes viability, higher = more signal; further: test concentration not given here
# [13] = compound effects on hepatocellular carcinoma cell viability – HepG2, calcein-AM fluorescence, 48 h, basal, profiling panel (AID 1164); settings: higher = more signal; further: test concentration not given here
# [14] = compound effects on multiple myeloma cell viability – MM1S, calcein-AM fluorescence, 48 h, basal, profiling panel (AID 1165); settings: higher = more signal;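 further: viability of MM1S multiple myeloma cells under basal unstimulated conditions; test concentration not given here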
# [15] = calcein-AM signal in unstimulated myeloma cells – cell-based, calcein-AM fluorescence, 48 h, PK04 Diversity Set, profiling panel (AID 1166); settings: RPMI8226 myeloma viability, higher = more signal;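 further: cells grown under basal conditions without added stimulus; test concentration not given here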
# [16] = JC-1 mitochondrial signal, unstimulated HepG2 cells – cell-based, JC-1 fluorescence, 24 h, 100 nL compound, profiling panel (AID 1167); settings: HepG2 mitochondrial potential, higher = more signal; further: test concentration not given here
# [17] = JC-1 mitochondrial signal, unstimulated adipocytes – cell-based, JC-1 fluorescence, 3T3-L1 adipocytes, 24 h, 100 nL compound, profiling panel (AID 1168); settings: JC-1 mitochondrial fluorescence, higher = more signal, called active from +8 up or from −8 down; further: test concentration not given here
# [18] = JC-1 mitochondrial signal, unstimulated myeloma cells – cell-based, JC-1 fluorescence, RPMI8226, 24 h, 100 nL compound, profiling panel (AID 1169); settings: JC-1 mitochondrial potential fluorescence, higher = more signal; further: test concentration not given here
# [19] = JC-1 mitochondrial signal, unstimulated MM1S myeloma – cell-based, JC-1 fluorescence, 24 h, 100 nL compound, profiling panel (AID 1170); settings: MM1S mitochondrial potential, higher = more signal; further: test concentration not given here
# [20] = resazurin metabolic signal in A549 cells – cell-based, resazurin fluorescence, 24 h, PK04 Diversity Set, profiling panel (AID 1171); settings: A549 viability, higher = more signal, called active from +8 up or from −8 down; further: test concentration not given here
# Sequence of NADPH oxidase 5 (Homo sapiens) (Q96PH1 whole entry, looked up): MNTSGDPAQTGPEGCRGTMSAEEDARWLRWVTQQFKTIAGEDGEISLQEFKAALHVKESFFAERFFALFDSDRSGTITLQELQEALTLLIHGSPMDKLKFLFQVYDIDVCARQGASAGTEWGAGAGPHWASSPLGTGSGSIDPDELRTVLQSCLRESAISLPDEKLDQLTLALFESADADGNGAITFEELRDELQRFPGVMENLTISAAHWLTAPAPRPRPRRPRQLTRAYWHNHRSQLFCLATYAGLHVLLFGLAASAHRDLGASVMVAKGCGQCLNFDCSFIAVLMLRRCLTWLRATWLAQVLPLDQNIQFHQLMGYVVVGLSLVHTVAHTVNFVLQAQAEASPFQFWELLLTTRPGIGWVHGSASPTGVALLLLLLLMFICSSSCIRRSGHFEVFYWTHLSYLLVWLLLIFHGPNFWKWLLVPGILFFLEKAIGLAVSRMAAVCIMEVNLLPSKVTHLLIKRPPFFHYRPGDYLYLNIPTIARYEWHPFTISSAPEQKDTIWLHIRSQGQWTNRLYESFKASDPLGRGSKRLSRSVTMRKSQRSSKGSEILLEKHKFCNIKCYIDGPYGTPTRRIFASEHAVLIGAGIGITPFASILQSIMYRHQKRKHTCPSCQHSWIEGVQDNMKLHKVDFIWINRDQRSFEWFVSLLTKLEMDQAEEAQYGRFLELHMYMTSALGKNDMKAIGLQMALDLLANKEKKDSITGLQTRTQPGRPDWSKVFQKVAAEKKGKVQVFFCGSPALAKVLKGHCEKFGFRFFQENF
# Sequence of NADPH oxidase 2 (Homo sapiens) (P04839 whole entry, looked up): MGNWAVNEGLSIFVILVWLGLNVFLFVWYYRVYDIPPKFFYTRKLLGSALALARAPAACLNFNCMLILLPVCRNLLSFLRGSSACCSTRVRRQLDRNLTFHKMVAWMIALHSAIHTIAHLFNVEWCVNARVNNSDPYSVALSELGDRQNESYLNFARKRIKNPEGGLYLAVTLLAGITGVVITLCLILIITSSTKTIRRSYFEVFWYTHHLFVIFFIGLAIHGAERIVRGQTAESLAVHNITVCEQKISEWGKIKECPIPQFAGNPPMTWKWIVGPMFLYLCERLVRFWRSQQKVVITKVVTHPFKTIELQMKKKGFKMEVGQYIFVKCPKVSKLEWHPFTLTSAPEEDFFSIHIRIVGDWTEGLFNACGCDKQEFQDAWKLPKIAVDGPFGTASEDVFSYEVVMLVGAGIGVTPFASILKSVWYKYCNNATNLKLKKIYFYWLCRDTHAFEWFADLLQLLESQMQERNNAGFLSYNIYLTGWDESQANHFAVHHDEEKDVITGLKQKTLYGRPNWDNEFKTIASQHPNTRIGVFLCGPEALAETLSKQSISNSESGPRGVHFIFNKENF
# Sequence of NADPH oxidase 4 (Homo sapiens) (Q9NPH5 whole entry, looked up): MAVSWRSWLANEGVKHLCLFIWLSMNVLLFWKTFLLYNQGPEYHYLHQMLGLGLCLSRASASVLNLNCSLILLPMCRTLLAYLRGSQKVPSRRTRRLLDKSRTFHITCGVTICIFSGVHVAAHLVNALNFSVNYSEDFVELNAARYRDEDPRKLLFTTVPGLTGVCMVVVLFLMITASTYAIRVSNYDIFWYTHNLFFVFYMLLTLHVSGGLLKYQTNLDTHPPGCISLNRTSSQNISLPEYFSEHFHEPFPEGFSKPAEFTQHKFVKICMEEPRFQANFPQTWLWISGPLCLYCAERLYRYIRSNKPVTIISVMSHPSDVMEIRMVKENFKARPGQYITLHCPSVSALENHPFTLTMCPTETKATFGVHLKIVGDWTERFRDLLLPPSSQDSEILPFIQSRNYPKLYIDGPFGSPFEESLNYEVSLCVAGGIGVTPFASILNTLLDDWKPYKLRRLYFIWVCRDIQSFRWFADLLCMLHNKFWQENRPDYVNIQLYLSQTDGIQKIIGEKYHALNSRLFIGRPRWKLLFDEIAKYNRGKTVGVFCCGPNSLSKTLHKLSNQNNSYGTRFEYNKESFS
SMILES,z-score [1],composite z-score [2],z-score [3],z-score [4],z-score [5],z-score [6],z-score [7],z-score [8],z-score [9],z-score [10],z-score [11],z-score [12],z-score [13],z-score [14],z-score [15],z-score [16],z-score [17],z-score [18],z-score [19],z-score [20]
COCCOC(=O)N1C(=O)[C@@]2(c3cc(C#CC4(O)CCCCCC4)ccc31)[C@H](c1ccc(OCCO)cc1)N1[C@H](c3ccccc3)[C@H](c3ccccc3)OC(=O)[C@H]1[C@@H]2C(=O)N1CCCCCCC1,0.148 (inactive),2.52,2.18 (inactive),2.02 (inactive),0.736 (inactive),1.02 (inactive),0.49,0.707 (inactive),-1.45 (inactive),0.0377,-0.359,2.14,0.292,-0.834,-1.78,-1.1,-2.25 (inactive),-0.468,-1.08,-0.557 (inactive)
COCCOC(=O)N1C(=O)[C@@]2(c3cc(C#CC4=CCCCC4)ccc31)[C@H](C(=O)N1CCN(c3ncccn3)CC1)[C@H]1C(=O)O[C@H](c3ccccc3)[C@H](c3ccccc3)N1[C@@H]2c1ccccc1OCCO,2.23 (inactive),0.297,1.65 (inactive),0.256 (inactive),-0.634 (inactive),-0.227 (inactive),2.05,-0.241 (inactive),-2.24 (inactive),-3.12,-0.793,1.36,-0.435,-1.24,-1.88,-0.0311,10.6 (active),-0.645,-1.47,0.738 (inactive)
COCCOC(=O)N1C(=O)[C@@]2(c3cc(C#CCC(C(=O)OC)C(=O)OC)ccc31)[C@H](C(=O)N1CCc3cc(OC)c(OC)cc3C1)[C@H]1C(=O)O[C@H](c3ccccc3)[C@H](c3ccccc3)N1[C@@H]2c1ccc(O)cc1,-0.0961 (inactive),0.191,0.577 (inactive),0.524 (inactive),-0.5 (inactive),0.0513 (inactive),-0.111,1.91 (inactive),0.862 (inactive),0.912,0.373,0.643,0.391,-0.422,-1.54,0.448,-0.216 (inactive),0.109,0.516,0.0392 (inactive)
O=C1O[C@@H](c2ccccc2)[C@@H](c2ccccc2)N2[C@@H](c3ccc(O)cc3)[C@]3(C(=O)Nc4ccc(C#CC5=CCCCC5)cc43)[C@@H](C(=O)N3CCCCCCC3)[C@H]12,1.3 (inactive),2.57,-0.781 (inactive),-1.2 (inactive),-0.993 (inactive),-2.4 (inactive),2.98,0.682 (inactive),0.597 (inactive),1.56,-0.361,0.967,0.606,0.212,-1.72,0.41,0.571 (inactive),-0.527,0.135,-0.77 (inactive)
COCCOC(=O)N1C(=O)[C@@]2(c3cc(C#CCC(C(=O)OC)C(=O)OC)ccc31)[C@H](C(=O)N1CCCCCCC1)[C@H]1C(=O)O[C@H](c3ccccc3)[C@H](c3ccccc3)N1[C@@H]2c1ccccc1OCCO,0.822 (inactive),2.72,2.04 (inactive),-0.228 (inactive),0.489 (inactive),-1.21 (inactive),2.14,-0.817 (inactive),-0.194 (inactive),-1.87,-0.143,1.83,0.0429,-0.284,-1.56,-0.747,2.14 (inactive),-0.124,-0.892,0.822 (inactive)
CCOC(=O)C1=C(C(=O)OCC)N(S(=O)(=O)CC[Si](C)(C)C)[C@H](c2ccccc2)CC1,-0.941 (inactive),0.174,1.23 (inactive),0.763 (inactive),0.106 (inactive),0.19 (inactive),-0.405,-0.135 (inactive),0.232 (inactive),0.134,-2.6,-0.872,-2.78,-1.02,-4.13,3.63,-0.0617 (inactive),-0.982,-3.04,0.571 (inactive)
COCCOC(=O)N1C(=O)[C@@]2(c3cc(C#CC4=CCCCC4)ccc31)[C@H](C(=O)N1CCc3cc(OC)c(OC)cc3C1)[C@H]1C(=O)O[C@H](c3ccccc3)[C@H](c3ccccc3)N1[C@@H]2c1ccc(O)cc1,0.448 (inactive),0.679,0.996 (inactive),0.755 (inactive),0.067 (inactive),0.827 (inactive),0.228,1.58 (inactive),-0.0332 (inactive),1.18,0.59,0.479,0.334,-1.16,-0.583,-0.427,0.508 (inactive),-0.388,0.403,0.481 (inactive)
COc1ccc([Si](C)(C)[C@@H]2[C@@H](CCO)O[C@]3(C(=O)N(Cc4ccccc4)c4ccc(N5C(=O)c6ccccc6Oc6ccccc65)cc43)[C@H]2C)cc1,1.02 (inactive),0.0962,2.11 (inactive),1.37 (inactive),0.0898 (inactive),0.718 (inactive),0.656,0.212 (inactive),1.64 (inactive),2.23,-1.47,-0.0095,-1.96,-1.77,-2.66,-0.871,-0.735 (inactive),-0.848,-1.36,-1.07 (inactive)
COC(=O)C1(CC(C)C)C=C2C(=C(C(C)C)C(=O)C2C)CN1 (stereo not given),-1.85 (inactive),0.302,1.06 (inactive),-0.385 (inactive),1.07 (inactive),0.274 (inactive),-0.38,0.377 (inactive),-1.05 (inactive),-2.44,-1.49,-0.404,-1.43,0.0112,-1.31,-1.31,-1.46 (inactive),0.105,-0.919,-0.697 (inactive)
